# A selection: hits, their analogues and other compounds. The true share with any hit is near 18%.
# IL1B secr inh: inhibitors of inflammasome signaling (IL-1 beta secretion); THP-1 LPS/ATP IL-1B secretion, AlphaLISA, 16 h; hits give low values; activity change, % at 57.5 µM; 360,000 compounds, 4.7% hits; AID 743279; in the data active = activity change below about -50%; inconclusive = mostly about -30% to -49%; note: % is set by controls: 0 for no effect and ±100 for the full control effect
#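 THP-1 cells pretreated 1 hr with compounds (up to 57.5 uM final), then stimulated with LPS (250 ng/mL final) plus ATP (1.25 mM final); secreted IL-1B measured by AlphaLISA after 16 hr, decreased signal indicating inhibition.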
# TDP1 block: inhibitors of human tyrosyl-DNA phosphodiesterase TDP1; Q9NUW8; recombinant TDP1, AlphaScreen DNA substrate cleavage; Potency, µM (series often up to 130 µM), for the others: top-dose activity change, negative = inhibition, usual class: inhibitors; 350,000 compounds, 0.28% hits; note: potency is the fitted concentration of half-maximal effect; % is set by controls: 0 for no effect and ±100 for the full control effect; nearly all actives have a fitted effect of over 40% in size
# Target sequence (Q9NUW8 whole entry, looked up): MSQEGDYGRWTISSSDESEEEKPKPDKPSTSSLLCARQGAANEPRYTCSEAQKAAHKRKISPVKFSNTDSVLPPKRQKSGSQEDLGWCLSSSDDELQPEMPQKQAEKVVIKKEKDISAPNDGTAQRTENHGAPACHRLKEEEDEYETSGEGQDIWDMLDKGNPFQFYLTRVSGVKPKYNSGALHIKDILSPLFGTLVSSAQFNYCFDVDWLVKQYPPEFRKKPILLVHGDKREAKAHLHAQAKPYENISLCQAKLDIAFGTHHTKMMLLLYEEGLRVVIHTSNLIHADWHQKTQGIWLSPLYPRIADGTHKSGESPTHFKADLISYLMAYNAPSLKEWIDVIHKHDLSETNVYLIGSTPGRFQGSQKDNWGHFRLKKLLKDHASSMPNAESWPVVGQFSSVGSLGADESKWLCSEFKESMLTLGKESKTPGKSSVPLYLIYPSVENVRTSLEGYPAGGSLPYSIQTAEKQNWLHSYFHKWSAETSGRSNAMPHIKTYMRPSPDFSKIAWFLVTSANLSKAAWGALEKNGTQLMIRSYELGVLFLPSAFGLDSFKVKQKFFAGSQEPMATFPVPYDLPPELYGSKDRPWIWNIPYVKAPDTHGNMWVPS
#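 Signal: AlphaScreen proximity between streptavidin donor and anti-FITC acceptor beads on intact substrate. Reaction: Tdp1 1 nM, substrate 15 nM final, 5 min RT after 15 min compound preincubation.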
# DT40 TDP1 no CPT: qHTS for Inhibitors of human tyrosyl-DNA phosphodiesterase 1 (TDP1): qHTS in cells in absence of CPT; 420,000 compounds, 15% hits; Potency, µM (doses to about 46.2 µM), without a hit: at the highest dose activity change, negative = growth inhibition, hits mostly inhibitors; DT40 Tdp1-/- hTDP1 cells, no CPT, ATP luminescence, 48 h; note: potency is the fitted concentration of half-maximal effect; % is set by controls: 0 for no effect and ±100 for the full control effect; nearly all actives have a fitted effect of over 55% in size
#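 Stably hTDP1-transfected Tdp1-null chicken DT40 cells were treated with library compounds minus camptothecin and grown for at least 48 hr at 37 °C, after which cellular ATP was quantified by luminescence.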
# TGFb inhibitor: inhibitors of TGF-b signaling | HepG2 CAGA-GFP TGF-b/SMAD3 reporter, GFP fluorescence, 18 h; TGF-beta stimulated, 500 pg/mL final | Potency, µM (titrated, usually from 46.1 µM), for the others: at the top dose activity, negative = inhibition, hits mostly inhibitors | 410,000 compounds, 1.2% hits; note: potency is the fitted concentration of half-maximal effect; % is set by controls: 0 for no effect and ±100 for the full control effect; nearly all actives have a fitted effect of over 65% in size
#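 HEPG2 CAGA-GFP cells (1000/well, DMEM with 1% FBS) were pre-incubated 2 h at 37 degrees C, given compound by pin tool, then stimulated with TGF-beta at 500 pg/mL final for 18 h before per-cell GFP fluorescence imaging.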
# HepG2 viability: kills HepG2 cells in TGF-b inhibitor counter-screen. Potency, µM (highest dose often 46.1 µM), for inactives: at the highest dose activity change, negative = cytotoxicity, usual class: cytotoxic. AID 588856. HepG2 CAGA-GFP viability, ATP luminescence, 18 h. 410,000 compounds, 0.76% hits; note: potency is the fitted concentration of half-maximal effect
#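 CellTiter-Glo luminescence gave cytotoxicity after 18 hours at 37 degrees C. The cells were HepG2 CAGA-GFP in 1% FBS DMEM, stimulated with 500 pg/mL TGF-beta after compound addition. %Activity was normalised to no-cell wells (complete cell-killing) and DMSO (no toxicity), and curves were fitted and classified.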
# TDP1 cell CPT: growth inhibition of DT40 Tdp1-/-;hTDP1 cells with camptothecin (screen for TDP1 inhibitors); 420,000 compounds, 12% hits; chicken DT40 Tdp1-/-;hTDP1 cells + 20 nM CPT, ATP luminescence, 48 h; Potency, µM (doses to about 46.2 µM), for inactives: top-dose activity change, negative = growth inhibition, actives largely listed as inhibitors; AID 686979; note: potency is the fitted concentration of half-maximal effect; % is set by controls: 0 for no effect and ±100 for the full control effect; nearly all actives have a fitted effect of over 55% in size
#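 Chicken DT40 Tdp1-/- cells stably complemented with human TDP1 were seeded at 400 cells/well in medium containing 20 nM camptothecin, exposed to pin-transferred compounds, and grown at 37 °C for at least 48 hr. Viability was read as ATP luminescence.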
# * hit, by the source's call; ? = inconclusive; nt = not tested or not shown; [ ] = remark or other dose. Unless noted, calls come from the whole dose curve; as a rule, active = well fitted curve in the direction sought with a large enough effect; inconclusive = small, poorly fitted or top-dose-only effect, or another doubt; inactive = no such curve, though single readings can be large; an effect the other way counts as inactive or inconclusive.
SMILES,IL1B secr inh,TDP1 block,DT40 TDP1 no CPT,TGFb inhibitor,HepG2 viability,TDP1 cell CPT
Cc1ccc(-n2nc3ccc(NC(=O)c4ccc5c(c4)OCO5)cc3n2)cc1,11.4,-2.0%,?,-5.9%,-15.7%,?
O=C1OCCN1C(=O)[C@H]1[C@H](c2ccc(F)cc2)C(c2cccc(Cl)c2)=NN1c1ccc(Br)cc1,-3.6,-15.0%[56.1 µM],?,?,-44.9%,?
CCCc1ccc2oc(C(=O)NCCc3cnn(C)c3)c(C)c2c1,2.6,1.8%,16.4µM*,-16.8%,-19.2%,16.4µM*
CC1=C(/C=C/C(C)=C/C=C/C(C)=C/C=O)C(C)(C)CCC1,nt,18.9%,nt,nt,nt,nt
CC(=O)NC(CC(=O)NCCN1C(=O)S/C(=C\c2ccccc2)C1=O)c1ccccc1 (stereo unspecified),-20.8,0.0%,?,0.6%,-0.5%,20.6µM*
Cc1ccc(CN2C(=O)C(CC(C)C)Nc3ncnc(N4CCCCC4)c32)cc1 (stereo unspecified),12.0,nt,?,?,-32.1%,?
CCC(=O)N1CCCc2cc(S(=O)(=O)N3CCC(C(=O)NC4CCCCC4)CC3)ccc21,nt,1.1%,-19.6%,-18.2%,-20.6%,-2.6%
CCC1CCCCN1C(=O)CSc1nnc(-c2cccs2)o1 (stereo unspecified),-3.4,0.0%,-22.8%,0.0%,2.9%,-5.4%
CC(=O)c1cccc(S(=O)(=O)N2CCC(C(=O)N(C)Cc3ccc(Cl)s3)CC2)c1,0.0,-6.0%,-21.3%,-18.3%,-13.7%,?
CC(C)(C)NC(=O)C(Cc1ccccc1)N1C(=O)c2ccccc2C1=O (stereo unspecified),0.8,0.3%,7.8%,-9.1%,-77.3%,-5.2%
CSCC[C@H](NC(=O)[C@@H](NC(=O)[C@H](CCC(=O)O)NC(=O)[C@H](CCSC)NC(=O)[C@H](CC(N)=O)NC(=O)[C@H](CCC(=O)O)NC(=O)[C@H](CC(N)=O)NC(=O)[C@H](CO)NC(=O)[C@H](C)N)[C@@H](C)O)C(=O)O,nt,11.5%,nt,nt,nt,nt
COc1ccccc1C(=O)NCC(=O)NC1CCCc2ccccc21 (stereo unspecified),29.5,7.7%,?,17.3%,25.5%,?
COc1cccc(N2CCN(C(=O)c3ccc4c(=O)n(CCc5ccccc5)c(=O)[nH]c4c3)CC2)c1,nt,0.0%,7.31µM*,-28.5%,-18.5%,14.6µM*
Cc1cccc(NC(=S)NC(C)C(c2ccccc2)N2CCN(C)CC2)c1C (stereo unspecified),-50.5*,7.2%,25.9µM*,7.1%,-11.8%,?
Cc1nn2c(=O)cc(COC(=O)c3ccccc3NC(=O)C(C)Oc3ccccc3)nc2s1 (stereo unspecified),nt,1.2%,-19.7%,2.0%,0.5%,?
COC(=O)c1[nH]c2ccc(C)cc2c1NC(=O)CN1CCN(C(=O)c2ccccc2)CC1,27.9,4.1%,?,-22.1%,-30.0%,?
CC(=O)c1cc(CN2CCN(C3CCN(C(C)C)CC3)C(CCO)C2)cs1 (stereo unspecified),-11.7,nt,-26.6%,-13.3%,-6.5%,-19.3%
CCOc1ccc(-c2cc(C(=O)N3CCN(c4cc(Cl)ccc4C)CC3)c3ccccc3n2)cc1,nt,0.0%,0.3%,-9.4%,6.3%,-3.9%
Cc1cc2c(C)cc(=O)[nH]c2cc1NC(=O)CCl,-96.2*,1.2%,2.31µM*,?,-66.1%,5.17µM*
CN(C)S(=O)(=O)c1cccc(C(=O)N=C2N=C3C=CC(Cl)=CN3Cc3ccccc32)c1,17.6,nt,16.4µM*,-6.8%,-26.5%,?
Cc1ccc(-n2nc3c(N4CCCC(C(=O)NCCc5ccccc5)C4)nnc(C)c3c2C)cc1 (stereo unspecified),nt,2.8%,16.4µM*,?,-56.4%,16.4µM*
CCc1noc(C)c1C(=O)Nc1nc(-c2ccc(OC)cc2OC)cs1,12.4,nt,16.4µM*,-3.3%,12.8%,?
CC(=O)Nc1ccccc1-c1nc2ccccc2n(C(C)C(=O)Nc2cccc(C)c2C)c1=O (stereo unspecified),nt,5.7%,?,22.2%,-14.2%,20.6µM*
COc1ccc(F)c(Cn2cnc3c(cnn3C(C)(C)C)c2=O)c1Cl,nt,nt,nt,2.8%,6.9%,nt
Cc1ccc(C)c(S(=O)(=O)Nc2ccc(C(=O)NCCCN(C)C)cc2)c1,-10.9,nt,?,-5.6%,-11.2%,8.1%
SMILES,IL1B secr inh,TDP1 block,DT40 TDP1 no CPT,TGFb inhibitor,HepG2 viability,TDP1 cell CPT
COc1nc(Nc2cccc(C)c2)nc(N2CCCCC2)n1,11.9,3.1%,16.4µM*,?,-31.0%,18.4µM*
O=C1C(Cl)=C(NCCCN2CCOCC2)C(=O)c2ccccc21,-95.6*,nt,13µM*,?,-41.5%,18.4µM*
CC(=O)Nc1ccc(C2CC(c3ccc(Cl)cc3)=NN2c2ccccc2)cc1 (stereo unspecified),-19.0,nt,?,-7.3%,-16.5%,-29.5%
Cc1ccc(/C=C2\SC(=O)N(CCNC(=O)C3CSC4(C)CCC(=O)N34)C2=O)cc1 (stereo unspecified),?,2.0%,14.6µM*,-4.7%,-29.2%,?
CCn1c(=O)c([N+](=O)[O-])c(NCC(O)c2ccccc2)c2ccccc21 (stereo unspecified),-1.0,2.7%,?,0.0%,3.8%,?
CC(=O)N1CCc2cc(S(=O)(=O)N3CCc4ccccc43)ccc21,6.6,2.3%,?,?,-32.3%,13µM*
O=C1/C(=C/c2ccc(Br)cc2)Oc2cc(O)ccc21,-0.5,nt,?,?,-1.3%,-4.4%
CCS(=O)(=O)c1nc(S(=O)(=O)c2ccc(C)cc2)c(N2CC(C)OC(C)C2)s1 (stereo unspecified),-19.1,2.0%,?,3.7%,-0.6%,?
COc1cccc(C(=O)NCCS(=O)(=O)NC(C)CCc2ccccc2)c1 (stereo unspecified),-3.6,nt,6.51µM*,0.0%,-10.2%,?
CCOc1ccccc1NC(=O)Cn1c(=O)n(CCCC(=O)NCCc2ccc(C)cc2)c(=O)c2ccccc21,nt,7.3%,-12.6%,?,0.8%,-1.7%
OC1(c2ccc(Cl)c(C(F)(F)F)c2)CCN(CCCC(c2ccc(F)cc2)c2ccc(F)cc2)CC1,nt,9.5%,2.99µM*,nt,nt,2.66µM*
CCOc1ccc2[nH]cc(S(=O)(=O)c3ccc(C)cc3)c(=O)c2c1,3.9,3.5%,?,-3.6%,-19.5%,?
Cc1ccccc1-c1nn2c(=O)cc(CN3CCN(C(=O)c4ccc(C(C)(C)C)cc4)CC3)nc2s1,nt,2.7%,7.31µM*,-11.6%,3.9%,8.2µM*
Cc1ccc(Cn2c(CNC(=O)c3ccccc3Br)nc3cccnc32)cc1,nt,5.5%,16.4µM*,-10.0%,-12.7%,?
CN([C@@H](C(=O)OC(C)(C)C)c1ccccc1)S(=O)(=O)c1cccc(S(=O)(=O)N(C)[C@@H](C(=O)OC(C)(C)C)c2ccccc2)c1,16.5,nt,?,-1.3%,13.4%,13µM*
Cc1cc2cc3c(=O)[nH]c(=O)[nH]c3nc2cc1C,nt,0.0%,nt,nt,nt,nt

# Screens (PubChem BioAssay)
